How the values were obtained:
[1] = system: CLZ3 (HCA2 human fibroblast dual HR-NHEJ reporter); assay: NHEJ repair efficiency (GFP+ cells) relative to control (log10 fold); higher = more non-homologous end joining; details: 5 µM; doxycycline 0.5 ug/mL
[2] = system: CLZ3 (HCA2 human fibroblast dual HR-NHEJ reporter); assay: HR repair efficiency (tdTomato+ cells) relative to control (log10 fold); higher = more homologous recombination; details: 5 µM; doxycycline 0.5 ug/mL
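Throughout, for HR repair efficiency (tdTomato+ cells) relative to control: compound given one day before doxycycline, which switches on I-SceI endonuclease expression to create double-strand breaks within the integrated reporter.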
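Throughout, for NHEJ repair efficiency (GFP+ cells) relative to control: compound given one day ahead of doxycycline, which switches on I-SceI endonuclease to cut the chromosomally integrated reporter and create DSBs.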

With `C=C(CCC=C(C)C)[C@H]1CC[C@]2(C)[C@@H]1[C@H](O)C[C@@H]1[C@@]3(C)CC[C@H](O)C(C)(C)[C@@H]3[C@@H](O[C@@H]3O[C@H](CO)[C@@H](O)[C@H](O)[C@H]3O)C[C@]12C` [Ginsenoside Rk3] the “NHEJ repair efficiency (log10)” value [1] was 0.000935 and the “HR repair efficiency (log10)” value [2] was 0.0532.
With `O=C(/C=C/c1ccc(O)c2c1[C@H](C(=O)O)[C@@H](c1ccc(O)c(O)c1)O2)O[C@H](Cc1ccc(O)c(O)c1)C(=O)O` [Lithospermic acid] the “NHEJ repair efficiency (log10)” value [1] was 0.072 and the “HR repair efficiency (log10)” value [2] was 0.0325.
In the case of `OCCc1ccc(O)c(O)c1` [Hydroxytyrosol], the “NHEJ repair efficiency (log10)” value [1] was 0.0571 and the “HR repair efficiency (log10)” value [2] was 0.228.
With `O=C(O)c1cc(O)c2c(c1)C(C1c3cc(CO)cc(O)c3C(=O)c3c(OC4OC(CO)C(O)C(O)C4O)cccc31)c1cccc(OC3OC(CO)C(O)C(O)C3O)c1C2=O` (configuration not stated) [Sennoside D] the “NHEJ repair efficiency (log10)” value [1] was 0.274 and the “HR repair efficiency (log10)” value [2] was -0.297.
With `O=c1c(-c2ccc(O)cc2)coc2cc(O)ccc12` [Daidzein] the “NHEJ repair efficiency (log10)” value [1] was -0.0789 and the “HR repair efficiency (log10)” value [2] was -0.15.
For `Cc1ccc(C(C)C)cc1` [p-Cymene], the “NHEJ repair efficiency (log10)” value [1] was 0.065 and the “HR repair efficiency (log10)” value [2] was 0.196.
For `CC(=O)OCC1=C[C@@H]2OC(=O)C3=CO[C@@H](O[C@@H]4O[C@H](CO)[C@@H](O)[C@H](O)[C@H]4O)[C@H]1[C@@H]32` [Asperuloside], the “NHEJ repair efficiency (log10)” value [1] was 0.0752 and the “HR repair efficiency (log10)” value [2] was 0.1.
With `COc1cc(C=O)ccc1O` [Vanillin] the “NHEJ repair efficiency (log10)” value [1] was -0.132 and the “HR repair efficiency (log10)” value [2] was -0.154.
`c1cc2c(c3c1CC1c4cc5c(cc4CCN1C3)OCO5)OCO2` (configuration not stated) [Tetrahydrocoptisine] was tested, and the “NHEJ repair efficiency (log10)” value [1] was -0.0636 and the “HR repair efficiency (log10)” value [2] was -0.0746.
For `C=CCc1ccc(OC)c(OC)c1` [Methyleugenol], the “NHEJ repair efficiency (log10)” value [1] was 0.14 and the “HR repair efficiency (log10)” value [2] was 0.161.
In the case of `COc1ccc([C@@H]2OC[C@H]3[C@@H]2CO[C@@H]3c2ccc(O[C@@H]3O[C@H](CO)[C@@H](O)[C@H](O)[C@H]3O)c(OC)c2)cc1OC` [Forsythin], the “NHEJ repair efficiency (log10)” value [1] was -0.0743 and the “HR repair efficiency (log10)” value [2] was -0.0814.
With `O=c1cc(-c2ccc(O)cc2)oc2cc(O)c(O)c(O)c12` [Scutellarein] the “NHEJ repair efficiency (log10)” value [1] was -0.103 and the “HR repair efficiency (log10)” value [2] was -0.025.
With `COc1cc2ccc(=O)oc2cc1O` [Scopoletin] the “NHEJ repair efficiency (log10)” value [1] was -0.0239 and the “HR repair efficiency (log10)” value [2] was -0.177.
`O=C(/C=C/c1ccc(O)cc1)OC[C@H]1O[C@@H](Oc2c(-c3ccc(O)cc3)oc3cc(O)cc(O)c3c2=O)[C@H](O)[C@@H](O)[C@@H]1O` [Tiliroside] was tested, and the “NHEJ repair efficiency (log10)” value [1] was -0.00145 and the “HR repair efficiency (log10)” value [2] was -0.0226.
For `COc1ccc(-c2cc(=O)c3c(O)c(OC)c(O)c(OC)c3o2)cc1` [Nevadensin], the “NHEJ repair efficiency (log10)” value [1] was -0.111 and the “HR repair efficiency (log10)” value [2] was 0.0179.
In the case of `C[C@H]1[C@H](C)CC[C@]2(C(=O)O[C@@H]3O[C@H](CO[C@@H]4O[C@H](CO)[C@@H](O[C@@H]5O[C@@H](C)[C@H](O)[C@@H](O)[C@H]5O)[C@H](O)[C@H]4O)[C@@H](O)[C@H](O)[C@H]3O)CC[C@]3(C)C(=CC[C@@H]4[C@@]5(C)C[C@@H](O)[C@H](O)[C@@](C)(CO)[C@@H]5[C@H](O)C[C@]43C)[C@H]12` [Madecassoside], the “NHEJ repair efficiency (log10)” value [1] was 0.0946 and the “HR repair efficiency (log10)” value [2] was 0.19.
`COc1cc(O)c2c(=O)c3c(O[C@@H]4O[C@H](CO)[C@@H](O)[C@H](O)[C@H]4O)ccc(O)c3oc2c1` [Swertianolin] was tested, and the “NHEJ repair efficiency (log10)” value [1] was 0.00276 and the “HR repair efficiency (log10)” value [2] was 0.201.
For `O=c1c(-c2ccc(O[C@@H]3O[C@H](CO)[C@@H](O)[C@H](O)[C@H]3O)cc2)coc2cc(O)cc(O)c12` [Sophoricoside], the “NHEJ repair efficiency (log10)” value [1] was 0.185 and the “HR repair efficiency (log10)” value [2] was 0.0013.
With `O=C(O)CCC(=O)O` [Succinic acid] the “NHEJ repair efficiency (log10)” value [1] was 0.006 and the “HR repair efficiency (log10)” value [2] was 0.102.
With `Cn1cnc2c1c(=O)[nH]c(=O)n2C` [Theobromine] the “NHEJ repair efficiency (log10)” value [1] was -0.0855 and the “HR repair efficiency (log10)” value [2] was 0.141.
With `COC(=O)C1=CO[C@@H](O[C@@H]2O[C@H](CO)[C@@H](O)[C@H](O)[C@H]2O)[C@@H]2[C@@]3(C)O[C@H]3[C@@H](O)[C@]12O` [Sesamoside] the “NHEJ repair efficiency (log10)” value [1] was -0.0395 and the “HR repair efficiency (log10)” value [2] was -0.1.
In the case of `COc1cc2c(cc1O)CC[n+]1cc3c(OC)c(OC)ccc3cc1-2` [Jatrorrhizine], the “NHEJ repair efficiency (log10)” value [1] was -0.00725 and the “HR repair efficiency (log10)” value [2] was 0.0284.
`O=c1cc(-c2ccc(O)c(O)c2)oc2cc(O)c([C@@H]3O[C@H](CO)[C@@H](O)[C@H](O)[C@H]3O)c(O)c12` [Isoorientin] was tested, and the “NHEJ repair efficiency (log10)” value [1] was -0.0953 and the “HR repair efficiency (log10)” value [2] was 0.00986.
With `COc1cc2ccc(=O)oc2c(O)c1O` [Fraxetin] the “NHEJ repair efficiency (log10)” value [1] was 0.113 and the “HR repair efficiency (log10)” value [2] was 0.272.
In the case of `C=C1C2CCC3(C4C[C@H]5C6(CCC[C@@]5(C)CN(CC)C46)[C@H]3[C@H]2O)[C@@H]1O` [Bullatine A], the “NHEJ repair efficiency (log10)” value [1] was -0.197 and the “HR repair efficiency (log10)” value [2] was -0.165.
With `CC(C)=CCc1c(O)ccc(C(=O)/C=C/c2ccc(O)cc2)c1O` [Isobavachalcone] the “NHEJ repair efficiency (log10)” value [1] was 0.0115 and the “HR repair efficiency (log10)” value [2] was 0.0547.
For `COc1c2c(cc3c1-c1c(cc4c(c1OC)OCO4)C[C@H](C)[C@H](C)C3)OCO2` [Schisandrin C], the “NHEJ repair efficiency (log10)” value [1] was -0.137 and the “HR repair efficiency (log10)” value [2] was 0.0438.
For `C/C=C1/[C@H](O[C@@H]2O[C@H](CO)[C@@H](O)[C@H](O)[C@H]2O)OC=C(C(=O)OC)[C@H]1CC(=O)OCCc1ccc(O)c(O)c1` [Oleuropein], the “NHEJ repair efficiency (log10)” value [1] was 0.0183 and the “HR repair efficiency (log10)” value [2] was 0.0478.
In the case of `C=C1C[C@@]2(O)O[C@@]3(C[C@H]2C(C)C)[C@@H](C)CC[C@@H]13` [Curcumol], the “NHEJ repair efficiency (log10)” value [1] was -0.0784 and the “HR repair efficiency (log10)” value [2] was 0.163.
In the case of `Cn1c(=O)c2nc[nH]c2n(C)c1=O` [Theophylline], the “NHEJ repair efficiency (log10)” value [1] was 0.0481 and the “HR repair efficiency (log10)” value [2] was 0.0978.
With `COc1cc(O)c(CC=C(C)C)c(O)c1C(=O)/C=C/c1ccc(O)cc1` [Xanthohumol] the “NHEJ repair efficiency (log10)” value [1] was 0.0812 and the “HR repair efficiency (log10)” value [2] was 0.0483.
With `COc1ccc(/C=C/c2cc(O)cc(O[C@@H]3O[C@H](CO)[C@@H](O)[C@H](O)[C@H]3O)c2)cc1` [Desoxyrhaponticin] the “NHEJ repair efficiency (log10)” value [1] was 0.161 and the “HR repair efficiency (log10)” value [2] was 0.245.
`O=C(O)c1cc(O)c2c(c1)[C@H]([C@H]1c3cc(CO)cc(O)c3C(=O)c3c(O[C@@H]4O[C@H](CO)[C@@H](O)[C@H](O)[C@H]4O)cccc31)c1cccc(O[C@@H]3O[C@H](CO)[C@@H](O)[C@H](O)[C@H]3O)c1C2=O` [Sennoside C] was tested, and the “NHEJ repair efficiency (log10)” value [1] was -0.0248 and the “HR repair efficiency (log10)” value [2] was 0.148.
For `COc1ccc(-c2coc3cc(O)cc(O)c3c2=O)cc1` [Biochanin A], the “NHEJ repair efficiency (log10)” value [1] was -0.0507 and the “HR repair efficiency (log10)” value [2] was 0.0228.
For `C=C1[C@H]2CC[C@]3([C@@H]1O)[C@H]1C[C@@H]4C5(C)CCCC4([C@@H]1N(CC)C5)[C@@H]3[C@H]2O` [Denudatine], the “NHEJ repair efficiency (log10)” value [1] was -0.089 and the “HR repair efficiency (log10)” value [2] was 0.0616.
With `Cc1cc(O)cc(O[C@@H]2O[C@H](CO)[C@@H](O)[C@H](O)[C@H]2O)c1` [Orcinol Glucoside] the “NHEJ repair efficiency (log10)” value [1] was 0.0229 and the “HR repair efficiency (log10)” value [2] was -0.0841.
`CC=C1[C@H](O[C@@H]2O[C@H](CO)[C@@H](O)[C@H](O)[C@H]2O)OC=C(C(=O)OC)[C@H]1CC(=O)OC[C@H]1O[C@@H](OCCc2ccc(O)cc2)[C@H](O)[C@@H](O)[C@@H]1O` (stereo in doubt) [Specnuezhenide] was tested, and the “NHEJ repair efficiency (log10)” value [1] was 0.00632 and the “HR repair efficiency (log10)” value [2] was 0.0832.
In the case of `CC(C)=CCc1cc2c(cc1O)oc(=O)c1c3ccc(O)cc3oc21` [Psoralidin], the “NHEJ repair efficiency (log10)” value [1] was 0.31 and the “HR repair efficiency (log10)” value [2] was -0.0999.
With `C/C=C(\C)C(=O)OC1c2c(ccc3ccc(=O)oc23)OC(C)(C)C1OC(=O)/C(C)=C/C` (configuration not stated) [Praeruptorin B] the “NHEJ repair efficiency (log10)” value [1] was -0.0992 and the “HR repair efficiency (log10)” value [2] was 0.0577.
For `C[N+](C)(C)[C@H](Cc1c[nH]c2ccccc12)C(=O)[O-]` [Hypaphorine], the “NHEJ repair efficiency (log10)” value [1] was 0.0288 and the “HR repair efficiency (log10)” value [2] was -0.124.
`CCCCCCCCCCCCCCCCCC(=O)OC` [Methyl Stearate] was tested, and the “NHEJ repair efficiency (log10)” value [1] was -0.0143 and the “HR repair efficiency (log10)” value [2] was -0.0898.
For `CC(C)=CCC[C@](C)(O)[C@H]1CC[C@]2(C)[C@@H]1[C@H](O)C[C@@H]1[C@@]3(C)CC[C@H](O[C@@H]4O[C@H](CO)[C@@H](O)[C@H](O)[C@H]4O[C@@H]4O[C@H](CO)[C@@H](O)[C@H](O)[C@H]4O)C(C)(C)[C@@H]3CC[C@]12C` [R-Ginsenoside Rg3], the “NHEJ repair efficiency (log10)” value [1] was 0.0761 and the “HR repair efficiency (log10)” value [2] was -0.0174.
For `O=C(/C=C/c1ccc(O)c(O)c1)O[C@@H](C(=O)O)[C@@H](O)C(=O)O` [Caftaric Acid], the “NHEJ repair efficiency (log10)” value [1] was -0.0695 and the “HR repair efficiency (log10)” value [2] was -0.0835.
In the case of `O=C(/C=C/c1ccc(O[C@@H]2O[C@H](CO)[C@@H](O)[C@H](O)[C@H]2O)cc1)c1ccc(O)cc1O` [Isoliquiritin], the “NHEJ repair efficiency (log10)” value [1] was -0.0606 and the “HR repair efficiency (log10)” value [2] was -0.0597.
In the case of `C=CCc1ccc(O)c(-c2ccc(O)c(CC=C)c2)c1` [Honokiol], the “NHEJ repair efficiency (log10)” value [1] was 0.125 and the “HR repair efficiency (log10)” value [2] was 0.163.
With `O=C1C=C2C=C[C@@H](O)[C@H](O)[C@H]2O1` [Griffonilide] the “NHEJ repair efficiency (log10)” value [1] was 0.0786 and the “HR repair efficiency (log10)” value [2] was 0.00766.
With `NCCCC(=O)O` [γ-Aminobutyric Acid] the “NHEJ repair efficiency (log10)” value [1] was -0.0944 and the “HR repair efficiency (log10)” value [2] was 0.0562.
`C=C(C)[C@@H]1CC[C@]2(C)[C@H](CC=C3[C@@H]4[C@@H](C)[C@H](C)CC[C@]4(C)CC[C@]32C)[C@@]1(C)CCC(=O)O` [Roburic acid] was tested, and the “NHEJ repair efficiency (log10)” value [1] was 0.15 and the “HR repair efficiency (log10)” value [2] was 0.128.
For `Cn1c(=O)c2c(ncn2CC(O)CO)n(C)c1=O` (configuration not stated) [Diprophylline], the “NHEJ repair efficiency (log10)” value [1] was 0.137 and the “HR repair efficiency (log10)” value [2] was 0.116.
With `OC[C@H]1O[C@@H](Oc2ccc(O)cc2)[C@H](O)[C@@H](O)[C@@H]1O` [Arbutin] the “NHEJ repair efficiency (log10)” value [1] was -0.0725 and the “HR repair efficiency (log10)” value [2] was 0.0689.
With `Oc1ccc(/C=C/c2cc(O)cc(O)c2)cc1` [Resveratrol] the “NHEJ repair efficiency (log10)” value [1] was -0.0132 and the “HR repair efficiency (log10)” value [2] was 0.0336.

— the supplement of paper PMC7380943
